Laboratory results from the supplement of paper PMC3334620.
Whole data set: some 33,000 sequences, median “E-score (-0.5 to 0.5)” near -0.012, cut for the highest 2% near 0.29. This excerpt belongs to a sample that is enriched for the highest values.

target: T1, Ybr033w (UniProt P38073); assay: PBM E-score (8-mer binding enrichment) (E-score (-0.5 to 0.5)); higher = stronger / more preferred TF binding; conditions: protein concentration: 200 nM; construct: GST-full length
T1 sequence: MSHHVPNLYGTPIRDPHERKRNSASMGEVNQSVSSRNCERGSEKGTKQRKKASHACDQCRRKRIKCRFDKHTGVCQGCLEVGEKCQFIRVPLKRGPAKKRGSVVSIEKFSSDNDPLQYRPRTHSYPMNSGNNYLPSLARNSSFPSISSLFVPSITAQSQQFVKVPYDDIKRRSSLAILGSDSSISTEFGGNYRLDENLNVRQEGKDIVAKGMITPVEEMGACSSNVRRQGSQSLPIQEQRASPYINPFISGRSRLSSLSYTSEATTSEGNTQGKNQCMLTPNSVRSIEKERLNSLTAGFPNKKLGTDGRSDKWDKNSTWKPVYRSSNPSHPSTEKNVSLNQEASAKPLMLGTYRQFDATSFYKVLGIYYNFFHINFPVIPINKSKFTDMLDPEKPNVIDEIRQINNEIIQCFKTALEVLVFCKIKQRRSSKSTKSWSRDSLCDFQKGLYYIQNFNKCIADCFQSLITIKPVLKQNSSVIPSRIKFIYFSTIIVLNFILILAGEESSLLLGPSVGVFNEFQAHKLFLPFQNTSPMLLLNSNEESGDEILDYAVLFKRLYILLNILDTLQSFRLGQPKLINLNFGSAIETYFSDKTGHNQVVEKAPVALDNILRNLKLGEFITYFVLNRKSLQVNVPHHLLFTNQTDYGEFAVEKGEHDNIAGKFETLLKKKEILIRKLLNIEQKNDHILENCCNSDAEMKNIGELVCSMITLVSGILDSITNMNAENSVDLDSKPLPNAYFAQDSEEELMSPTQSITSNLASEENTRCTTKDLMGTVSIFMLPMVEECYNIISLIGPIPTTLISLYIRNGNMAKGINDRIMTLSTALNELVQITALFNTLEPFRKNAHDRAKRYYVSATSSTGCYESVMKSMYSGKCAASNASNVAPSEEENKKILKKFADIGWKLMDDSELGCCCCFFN
Protocol: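 Universal 'all 10-mer' protein binding microarrays (Agilent AMADID 015681) probed with GST-tagged S. cerevisiae TFs (full-length or DBD) made by in vitro transcription/translation (PURExpress), about 100-200 nM. Bound TF was detected with fluorescent anti-GST. Each ungapped 8-mer (which stands for itself and its reverse complement) is scored by the PBM enrichment score (E-score), a modified Wilcoxon-Mann-Whitney statistic from -0.5 to +0.5, computed with the Universal PBM Analysis Suite. Scale: above 0.35 generally sequence-specific binding.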

Sequence | PBM E-score
ATTATGTG | 0.11
AAATAACG | 0.232
ACAACTGT | 0.106
ATTTTGTA | 0.246
TAATCTAA | 0.236
ACCAAAAC | 0.0839
AAACAATC | 0.234
GATCTTCA | 0.0894
GGCTCCAC | -0.267
TAGAATAA | 0.205
CAGGGAAC | 0.0159
CTATCTGC | -0.0829
AATTGTCA | 0.139
CCGGAAAG | -0.0245
CCGGATAA | 0.454
AATTAATT | 0.214
AATCACCA | 0.295
TAATAGAA | 0.198
AAATAACT | 0.294
AAATATAT | 0.339
GATACATC | -0.0274
AACCTTTC | -0.0863

Sequence | PBM E-score
AGTTGCTC | -0.15
ATTCCACA | 0.335
GATCGACC | 0.0146
CTCTGGCC | -0.15
AACAGTGA | -0.0153
GATGTTCC | 0.412
ACGGCTTG | -0.0473
ATTATGTC | 0.17
AGCCTCCC | -0.254
GGTTAAAA | 0.0924
CTACAAAG | 0.0965
GATATATA | 0.289
AGGGATAT | 0.0785
GAAAATTC | 0.285
TCTCAAAA | 0.143
GACGGAAA | 0.227
ATGGATAA | 0.259
GTTCGAAC | 0.209
AGGATCAA | 0.317
CTTCGTAC | -0.103
ATTAGATG | 0.329
AATTCTGC | 0.0888

Sequence | PBM E-score
AACAAAAT | 0.291
AAATTATT | 0.417
CTACAATA | 0.164
ATTGTAGA | 0.295
GAGTTTTA | 0.146
CCCATCCC | -0.23
CACTAATG | 0.0973
AATTTAGT | 0.241
TTACCAAA | 0.235
GATATCGC | 0.119
GTACAGAC | -0.1
AGGATACT | -0.0125
AAAATGGT | 0.319
GCTATTAC | -0.0504
CTAATTAC | 0.131
CAATACTC | 0.193
AGCGGCAT | 0.0383
ACGAATAT | 0.295
CATGATCC | 0.0454
AGTAATAT | 0.336
TCACTACA | 0.243
ACCAGCAC | -0.0392

Sequence | PBM E-score
ATACAATC | 0.0522
ATTAATAC | 0.306
GAAAGTTC | -0.0203
AATAACAC | 0.222
AAAATTAG | 0.179
ACCTTCCG | -0.032
CGGATTAG | -0.0597
ATTGAATC | 0.0535
ACTTATAC | 0.244
CAAAATTC | 0.308
ATATTAAT | 0.314
ACTGGAAC | 0.072
AGAACAAG | 0.212
GACAAATC | 0.24
CACTAATA | 0.0444
ACAAATAG | 0.167
AATACAAC | 0.271
AAACGGAA | 0.341
ATAGATTG | 0.107
AAATATCG | 0.247
GCGCGAGC | -0.21
